Results filed as inconclusive are left out. Activity calls are given as the source filed them. Calls come from the whole dose curve; as a rule, active = well fitted curve in the direction sought with a large enough effect; inconclusive = small, poorly fitted or top-dose-only effect, or another doubt; inactive = no such curve, though single readings can be large; an effect the other way counts as inactive or inconclusive. Where a SMILES comes first, the peptide text is derived from it. [ ]: non-standard residue; d: D form. pGlu = O=C1CC[C@@H](C(=O)O)N1
Assays:
[1] = qHTS assay for measurement of the activity of small molecule inhibitors on Zika virus induced Caspase-3 activity in human iPSC derived neural progenitor cells (hNPCs) (AID 1224857); conditions: hNPCs ZIKV-induced caspase-3/7, Caspase-Glo luminescence, 6 h; series mostly up to 45.7 µM; note: nearly all actives have a fitted effect of over 65% in size
Summary of the method: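 Percent inhibition of virus-induced caspase-3/7 luminescence (Caspase-Glo), scaled between uninfected cells and Zika-infected cells. hNPCs received compound 1 hr before ZIKV at 2 FFU/cell, with 6 hours infection at 37 C.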

[2] = qHTS assay for measurement of the activity of small molecule inhibitors on Zika virus induced Caspase-3 activity in human astrocytoma cells (AID 1224859); conditions: SNB-19 ZIKV-induced caspase-3/7, luminescence, 6 h; series mostly up to 45.7 µM
Summary of the method: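 Luminescent caspase-3/7 read-out (30 min reagent, room temperature) in human SNB-19 cells infected 6 h with ZIKV (2 FFU/cell) after 1 h compound pre-incubation; Data were normalised to uninfected and infected wells.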

[3] = NS1 protein of Zika virus - qHTS assay to identify small molecule inhibitors in human HEK 293 cells (AID 1347053); conditions: HEK293 ZIKV MR766 infection, NS1 TR-FRET, 24 h; series mostly up to 46.1 µM; note: nearly all actives have a fitted effect of over 55% in size
Summary of the method: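 HEK 293 cells pretreated with compound for 1 h, then infected with ZIKV MR766 (MOI 0.5) for 24 h at 37 C. NS1 detected by TR-FRET with two anti-NS1 antibodies; normalized to uninfected (0%) and infected (100%) wells.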

[4] = qHTS of pediatric cancer cell lines to identify multiple opportunities for drug repurposing: Primary screen for TC32 cells (AID 1347089); conditions: TC32 Ewing sarcoma viability, CellTiter-Glo luminescence, 48 h; series mostly up to 45.8 µM; note: nearly all actives have a fitted effect of over 60% in size
Summary of the method: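 Luminescent ATP read-out (CellTiter-Glo) of metabolically active TC32 cells after 48 h exposure. Concentration-response curves came from 11-point (MIPE, 0.78 nM–46 µM) or 8-point (NPC, 0.59 nM–46 µM) primary titrations; follow-up used 11 points.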

[5] = qHTS of pediatric cancer cell lines to identify multiple opportunities for drug repurposing: Primary screen for DAOY cells (AID 1347090); conditions: DAOY medulloblastoma viability, CellTiter-Glo luminescence, 48 h; series mostly up to 46 µM; note: nearly all actives have a fitted effect of over 55% in size
Summary of the method: (§1)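 Eight- or eleven-point concentration series, 48 h treatment at 37 degrees C in growth media; readout CellTiter-Glo luminescence. Potency and efficacy were taken from the concentration-response curves.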

[6] = qHTS of pediatric cancer cell lines to identify multiple opportunities for drug repurposing: Primary screen for SJ-GBM2 cells (AID 1347091); conditions: SJ-GBM2 viability, CellTiter-Glo luminescence, 48 h; series mostly up to 46 µM
Summary of the method: as §1

[7] = qHTS of pediatric cancer cell lines to identify multiple opportunities for drug repurposing: Primary screen for A673 cells (AID 1347092); conditions: A673 Ewing sarcoma viability, CellTiter-Glo ATP luminescence, 48 h; series mostly up to 46 µM; note: nearly all actives have a fitted effect of over 45% in size
Summary of the method: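 Cell viability of A673 measured by CellTiter-Glo ATP luminescence after 48 hours compound exposure. Dilution series spanned 0.78 nM to 46 µM (MIPE, 11-point) or 0.59 nM to 46 µM (NPC, 8-point); bortezomib 2.3 uM positive control.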

Measured: Potency

O=C(O)/C=C(\CC(=O)O)C(=O)O
inactive: all assays above

O=C(O)Cn1c(=O)n(Cc2ccc(Br)cc2F)c(=O)c2ccc(Cl)cc21
inactive: all assays above

COc1ccc2c(c1)c(CC(=O)OC/C=C(\C)CC/C=C(\C)CCC=C(C)C)c(C)n2C(=O)c1ccc(Cl)cc1
inactive: all assays above

N=C(N)c1ccc(OCCCOc2ccc(C(=N)N)cc2)cc1
inactive: all assays above

c1ccc2c(c1)CCc1ccccc1N2
inactive: all assays above

O=C1c2ccccc2CCc2ccccc21
inactive: all assays above

O=C(OCC(O)CO)c1ccccc1Nc1ccnc2c(C(F)(F)F)cccc12 (centres undefined)
inactive: all assays above

CC1(C)S[C@@H]2[C@H](NC(=O)C(c3ccccc3)S(=O)(=O)O)C(=O)N2[C@H]1C(=O)O (some centres undefined)
inactive: all assays above

O=c1[nH]c(=O)n([C@H]2O[C@H](CO)[C@@H](O)[C@@H]2O)cc1/C=C\Br
inactive: all assays above

CC(=O)O[C@@H]1CC2C3CCc4cc(OC(=O)c5ccccc5)ccc4C3CCC2(C)[C@H]1OC(C)=O (some centres undefined)
inactive: all assays above

C[N+]1(C)CCC(OC(=O)C(O)(c2ccccc2)C2CCCC2)C1 (centres undefined)
inactive: all assays above

CN(C)CCCOC1(Cc2ccccc2)CCCCCC1
inactive: all assays above

CNC(=O)c1c(I)c(NC(C)=O)c(I)c(C(=O)O)c1I
inactive: all assays above

CN(C)CCN(Cc1ccsc1)c1ccccn1
inactive: all assays above

CN(C)[C@@H]1C(=O)C(C(N)=O)=C(O)[C@@]2(O)C(=O)C3=C(O)c4c(O)cccc4C[C@H]3C[C@@H]12
inactive: all assays above

CC(C)(C)CC(=O)OCC(=O)[C@@]1(O)CC[C@H]2[C@@H]3CCC4=CC(=O)C=C[C@]4(C)[C@H]3[C@@H](O)C[C@@]21C
inactive: all assays above

CC(=O)O[C@H]1CC[C@@]2(C)C(=CC[C@@H]3[C@@H]2CC[C@]2(C)C(C(C)=O)=CC[C@@H]32)C1
inactive: all assays above

O=C1CC[C@H](C(=O)N2CCCCC2)N1
inactive: all assays above

CC(C)(Oc1ccc(Cl)cc1)C(=O)OCCCOC(=O)C(C)(C)Oc1ccc(Cl)cc1
inactive: all assays above

CN=C(N)NC(=O)Nc1c(C)cccc1C
inactive: all assays above

CCOC(=O)C(=O)CCc1ccccc1
inactive: all assays above

COc1ccc(CCC(C)=O)cc1
inactive: all assays above

CCOc1c(N2CCOCC2)cnn(C)c1=O
inactive: all assays above

CCCCCCn1c(=O)c2c(ncn2C)n(C)c1=O
inactive: all assays above

COc1cc2c(cc1OC)C(=O)CC2
inactive: all assays above

CCNC(=O)[C@@H]1CCCN1C(=O)[C@H](CCCN=C(N)N)NC(=O)[C@H](CC(C)C)NC(=O)CNC(=O)[C@H](Cc1ccc(O)cc1)NC(=O)[C@H](CO)NC(=O)[C@H](Cc1c[nH]c2ccccc12)NC(=O)[C@H](Cc1cnc[nH]1)NC(=O)[C@@H]1CCC(=O)N1 ([pGlu]HWSYGLRP-NHEt)
inactive: all assays above

COC(=O)C1=C(C)NC(COC(N)=O)=C(C(=O)OC(C)C)C1c1cccc(Cl)c1Cl (centres undefined)
inactive: all assays above

O=C1CC2(CCCC2)CC(=O)N1
inactive: all assays above

Cc1oc(=O)oc1COC(=O)[C@@H]1N2C(=O)[C@@H](NC(=O)[C@H](N)c3ccccc3)[C@H]2SC1(C)C
inactive: all assays above

CC(C)C(C)(C)C(C)(C)C(C)(C)S
inactive: all assays above

O=C(OCC1(COC(=O)c2cccnc2)CCCC(COC(=O)c2cccnc2)(COC(=O)c2cccnc2)C1O)c1cccnc1
inactive: all assays above

CC(=O)N[C@@H](CO)C(=O)N[C@@H](CC(=O)O)C(=O)N[C@@H](CCCCN)C(=O)N1CCC[C@H]1C(=O)O (Ac-SDKP-OH)
inactive: all assays above

COc1ccc2nc(SCc3ncc(C)c(OC)c3C)[nH]c2c1
inactive: all assays above

CCN(CC)CC(=O)Oc1ccc(NC(C)=O)cc1
inactive: all assays above

CC(=O)OCC(=O)[C@@]1(O)[C@H](OC(C)=O)C[C@H]2[C@@H]3CCC4=CC(=O)C=C[C@]4(C)[C@@]3(F)[C@@H](O)C[C@@]21C
inactive: all assays above

O=C(CCOCCOCCOCCOCCC(=O)Nc1c(I)cc(I)c(C(=O)O)c1I)Nc1c(I)cc(I)c(C(=O)O)c1I
inactive: all assays above

CCC(=O)Oc1ccc2c(c1)CC[C@@H]1[C@@H]2CC[C@@]2(C)[C@H]1C[C@@H](OC(=O)CC)[C@@H]2OC(=O)CC
inactive: all assays above

COc1ccc2cc(C=O)ccc2c1
inactive: all assays above

Cc1cccc(OCC(O)CNC(C)(C)C)c1C (centres undefined)
inactive: all assays above

COc1ccccc1N1CCN(CC(O)COc2cc(OC)c(OC)c(OC)c2)CC1 (centres undefined)
inactive: all assays above

[O-][n+]1cccc(/C(Cl)=N/OC[C@@H](O)CN2CCCCC2)c1
inactive: all assays above

COc1c(N2C[C@@H]3CCCN[C@@H]3C2)c(F)cc2c(=O)c(C(=O)O)cn(C3CC3)c12
inactive: all assays above

CC(C)CCCC(C)NCCC(C)C (centres undefined)
inactive: all assays above

CCCCNc1ccc(C(=O)OCCN(CC)CC)cc1
inactive: all assays above

CCn1ccc(NS(=O)(=O)c2ccc(N)cc2)nc1=O
inactive: all assays above

CC1(C)OC(=O)Nc2ccc(Br)cc21
inactive: all assays above

Cc1onc(-c2c(Cl)cccc2Cl)c1C(=O)Cl
inactive: all assays above

CCO[C@H](Cc1ccc(OCCc2ccc(OS(C)(=O)=O)cc2)cc1)C(=O)O
inactive: all assays above

CCCC(CCC)(C(=O)OCC)C(=O)OCC
inactive: all assays above

CC(COc1ccccc1)NN (centres undefined)
inactive: all assays above

CCN1CCCC1CN (centres undefined)
inactive: all assays above

CCOCCn1c(C2CCN(CCc3ccc(C(C)(C)C(=O)O)cc3)CC2)nc2ccccc21
inactive: all assays above
